Experimental data from the supplement of paper PMC13380429.
Values without a mark were called inactive.

System: Vero E6 infected with SARS-CoV-2
Experiment: inhibition of SARS-CoV-2 cytopathic effect; higher = more antiviral protection, active = above 15
Conditions: 48 h

| Compound | inhibition of SARS-CoV-2 cytopathic effect (1 nM) [%] | inhibition of SARS-CoV-2 cytopathic effect (8.33 nM) [%] | inhibition of SARS-CoV-2 cytopathic effect (100 nM) [%] | inhibition of SARS-CoV-2 cytopathic effect (833.33 nM) [%] | inhibition of SARS-CoV-2 cytopathic effect (10000 nM) |
| --- | --- | --- | --- | --- | --- |
| O=C1C=CC[C@@H]2[C@H]3CCCN4CCC[C@@H](CN12)[C@@H]34 [sophocarpine] | -8.47 | -10.7 | -12.4 | -12.3 | -13.3% |
| Cc1ccc(N(CC2=NCCN2)c2cccc(O)c2)cc1 [phentolamine] | -1.41 | 0.07 | -0.25 | 1.86 | -4.23% |
| O=C(O)C1=CCCN(CCON=C(c2ccccc2)c2ccccc2)C1 | -1.65 | 0.36 | 0.96 | 0.86 | 2.06% |
| C[C@@H](O)[C@@H]1NC(=O)[C@H](CCCCN)NC(=O)[C@@H](Cc2c[nH]c3ccccc23)NC(=O)[C@H](Cc2ccccc2)NC(=O)[C@@H](NC(=O)[C@H](N)Cc2ccccc2)CSSC[C@@H](C(=O)N[C@H](CO)[C@@H](C)O)NC1=O [octreotide] | 2.23 | -0.63 | -1.24 | 3.26 | -1.58% |
| Oc1ccc(-c2c(-c3ccccc3)nn3c(C(F)(F)F)cc(C(F)(F)F)nc23)cc1 | 0.08 | 0.21 | -0.05 | -1.7 | 11.9% |
| O=C1CCC[C@@H]2[C@H]3CCCN4CCC[C@@H](CN12)[C@@H]34 [matrine] | -2.75 | -0.7 | -1.73 | -0.8 | -2.2% |
| Cc1c(N)c(=O)n(-c2ccccc2)n1C [ampyrone] | -3.22 | -2.95 | -3.07 | -2.31 | -1.12% |
| CCOC(=O)COc1ccc2c(=O)cc(-c3ccccc3)oc2c1 [efloxate] | -1.98 | 0.67 | 0.32 | -1.24 | -0.78% |
| COc1ccc(CNC(=O)/C=C/c2ccc3[nH]cc(CCN(C)C)c3c2)cc1 | 2.58 | 0.05 | 1.04 | 1.72 | 2.86% |
| Oc1ccc(Cl)cc1Cc1cc(Cl)ccc1O [dichlorophen] | -4.53 | 0.22 | -2.85 | -2.86 | 1.46% |
| CC(C)(C)[C@]1(O)CCN2C[C@H]3c4ccccc4CCc4cccc(c43)[C@@H]2C1 [butaclamol] | 1.69 | 1.31 | 0.21 | 1.72 | -3.01% |
| C/C=C(/C)C(=O)O[C@H]1C(C)=C[C@]23C(=O)[C@@H](C=C(CO)[C@@H](O)[C@]12O)[C@H]1[C@@H](C[C@H]3C)C1(C)C [ingenol-mebutate] | -1.66 | -1.76 | -8.12 | -7.76 | -8.66% |
| CC(=O)N[C@H]1[C@H]([C@H](O)[C@H](O)CO)OC(C(=O)O)=C[C@@H]1NC(=N)N [zanamivir] | 0.39 | 0.16 | -0.26 | 2.6 | 2.28% |
| Cn1cc([S+](C)[O-])c(=O)c2ccc(F)cc21 (stereo not given) [flosequinan] | -1.94 | -0.91 | 0.34 | 2.01 | 0.19% |
| O=C1CCCN1CC#CCN1CCCC1 [oxotremorine-sesquifumarate] | 0.81 | 2.23 | 4.01 | 3.15 | 0.96% |
| CC(=O)[C@H]1CC[C@H]2[C@@H]3CC[C@H]4C[C@H](O)CC[C@]4(C)[C@H]3C(=O)C[C@]12C [alfaxalone] | -1.46 | 0.56 | -1.95 | -1.55 | -4.57% |
| Cc1ccc(NC2=CC(=O)c3sc(C)nc3C2=O)cc1 [ryuvidine] | 1.42 | 4.18 | 4.56 | 6.56 | -20.4% |
| Cc1c(CN(C)C(=O)/C=C/c2cnc3c(c2)CCC(=O)N3)oc2ccccc12 | 0.18 | -1.15 | 1.59 | 0.21 | -1.4% |
| Cn1nccc1Nc1nccc(-c2ccn([C@H](CO)c3ccc(Cl)c(F)c3)c(=O)c2)n1 | 0.72 | 0.13 | -0.395 | -5.82 | -9.29% |

| Compound | inhibition of SARS-CoV-2 cytopathic effect (1 nM) [%] | inhibition of SARS-CoV-2 cytopathic effect (8.33 nM) [%] | inhibition of SARS-CoV-2 cytopathic effect (100 nM) [%] | inhibition of SARS-CoV-2 cytopathic effect (833.33 nM) [%] | inhibition of SARS-CoV-2 cytopathic effect (10000 nM) |
| --- | --- | --- | --- | --- | --- |
| OC[C@H]1O[C@@H](c2ccc(Cl)c(Cc3ccc(O[C@H]4CCOC4)cc3)c2)[C@H](O)[C@@H](O)[C@@H]1O [empagliflozin] | 1.11 | -0.27 | 0.91 | 1.13 | -2.24% |
| COc1cc(-c2ncn(/C=C\C(=O)OC(C)C)n2)cc(C(F)(F)F)c1 | -1.83 | -2.94 | -8.02 | -12.1 | -11.7% |
| CCN(CC)CCOC(=O)C1(c2ccc([N+](=O)[O-])cc2)CCCC1 [nitrocaramiphen] | -3.06 | 1.17 | 1.69 | -0.19 | -0.92% |
| C=CCN1CC[C@]23c4c5ccc(O)c4O[C@H]2[C@@H](OCCOCCOCCOCCOCCOCCOCCOC)CC[C@@]3(O)[C@H]1C5 [naloxegol] | 2.88 | 0.75 | 1.49 | 0.6 | -1.7% |
| Cc1c(N(C)C)c(=O)n(-c2ccccc2)n1C [amidopyrine] | -14.8 | -9.18 | -12 | -13.2 | -11.7% |
| CCc1[nH]c(=O)[nH]c1C(=O)c1ccncc1 [piroximone] | -0.93 | 5 | 3.91 | 3.62 | -1.11% |
| CCCCC/C=C\C/C=C\C/C=C\CCCCC(=O)O [gamma-linolenic-acid] | -0.6 | -2.39 | -2.33 | -1.24 | -1.03% |
| NNC(=O)CN1C(=O)CN=C(c2ccccc2)c2cc(Br)ccc21 [gidazepam] | 0.8 | 2.74 | 1.83 | 2.01 | 3.71% |
| O=C(O)c1cccnc1Nc1cccc(C(F)(F)F)c1 [niflumic-acid] | 1.14 | 2.42 | -0.03 | 1.51 | 1.54% |
| CC(=O)OCC(=O)[C@@]12N=C(C)O[C@@H]1C[C@H]1[C@@H]3CCC4=CC(=O)C=C[C@]4(C)[C@H]3[C@@H](O)C[C@@]12C [Deflazacort (Calcort)] | 2.25 | -0.15 | -11.5 | 2.17 | 0.96% |
| CC(=O)OCC(=O)[C@@]1(OC(C)=O)[C@@H](C)C[C@H]2[C@@H]3C[C@H](F)C4=CC(=O)C=C[C@]4(C)[C@@]3(F)[C@@H](O)C[C@@]21C [diflorasone-diacetate] | 3.78 | 2.43 | 1.22 | 0.13 | 1.53% |
| C[N+]1(C)CCCC(OC(=O)C(O)(c2ccccc2)c2ccccc2)C1 (stereo not given) [mepenzolate] | -0.21 | -0.16 | -3.53 | 0.26 | 0.49% |
| c1ccc(CCCN2CCN(CCOC(c3ccccc3)c3ccccc3)CC2)cc1 | 0.71 | 0.97 | -0.18 | 0.61 | -1.85% |
| CC(C)N(CCCNC(=O)Nc1ccc(C(C)(C)C)cc1)C[C@H]1O[C@@H](n2cc(Br)c3c(N)ncnc32)[C@H](O)[C@@H]1O | 0.32 | 9.52 | -1.5 | -1.25 | 0.03% |
| O=C(O)c1ccccc1C(=O)Nc1ccc(S(=O)(=O)Nc2nccs2)cc1 [phthalylsulfathiazole] | -0.6 | 1.91 | 1.2 | 1.78 | -0.84% |
| C/N=C(/NC#N)NCCSCc1csc(NC(=N)N)n1 [tiotidine] | -3.61 | -1.47 | -1.51 | -3.05 | -1.02% |
| Nc1nc(NC[C@H]2CC[C@H](CNS(=O)(=O)c3cccc4ccccc34)CC2)nc2ccccc12 | -0.54 | -0.03 | 0.19 | -0.88 | 29.5% (active) |
| O=Cc1cn(Cc2ccc(Cl)cc2)c2ccccc12 [oncrasin-1] | 1.13 | -1.86 | 2.77 | 2.11 | 2.76% |
| Cc1nc(Nc2cnn(C3CCNCC3)c2)nc2c1N(C)C(=O)c1cc3ccccc3cc1N2C | 2.64 | -1.33 | -2.15 | 1.63 | 48.4% (active) |
